# Screening data: PubChem BioAssay, several laboratories
# Insulin prom inh – TRM-6 insulin promoter activity inhibition. TRM-6 cells (human fetal islet line), insulin promoter-eGFP reporter, imaging; reporter expression induced with tamoxifen. inhibition, % at 2 µM. hit rate 0.9% among 130,000;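 active means inhibition above the mean plus 3 SD, with well images judged a real hit on visual review, cut at about 60% in these data, passing the limit was not always enough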
# Insulin prom up – MIN6 insulin promoter up-regulation; AID 1625; MIN6 insulin promoter-GFP reporter, high-content imaging; hits give high values; z-score at 5 µM; hit rate 0.3% among 190,000;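 active means z-score above 3 at 5 µM with at least 500 cells counted in the well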
# bCat KO growth – beta-catenin-lacking colon tumor cell growth suppression; hit rate 1.5% among 140,000; viability, % at 10 µM; HCT116 beta-catenin knockout viability, CellTiter-Glo, 60 h; hits give low values;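 active means viability at or under a set limit, the compound median less 4 SD, cut at about 6% in these data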;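 further: 0% = Hyamine 1622 control at 20 µM and 100% = untreated cell control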
# Autophagy mod – alters autophagy in cells. MEF GFP-LC3 puncta imaging; test concentration mostly 10 µM. calls only at 10 µM (by protocol). hit rate 0.98% among 190,000;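 active means percentage of spot-positive cells more than 3 SD above its plate mean, without a fluorescence outlier flag or 80% toxicity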;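 further: spot-positive cell cutoff set from DMSO-treated cells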
# HCT116 PTEN-null – growth suppressors of cells with PTEN tumor suppressor deletion. HCT116 PTEN-null viability, CellTiter-Glo, 60 h; hits give low values. viability, % at 10 µM. hit rate 1.2% among 140,000. AID 827;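 active means viability at or below a set limit, 4 SD under the median of all tested compounds, cut at about 3.7% in these data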;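 further: PTEN knockout HCT116 line with beta catenin targeted HCT116 as companion control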
# Lmaj promast – reduces viability of Leishmania major promastigotes; resazurin fluorescence viability; inhibition, % at 10 µM; hit rate 9% among 200,000; AID 1063; in the data active means inhibition above about 50%;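 further: promastigotes grown with compound for 44 hours at 28 °C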
# The depositor's hits bear a star; i = inactive; x = no result shown; + = active, no number. Rows were chosen to be rich in hits. Some 9.6% of all compounds tested hit in one or more screens of this group.
SMILES,Insulin prom inh,Insulin prom up,bCat KO growth,Autophagy mod,HCT116 PTEN-null,Lmaj promast
Cn1c(=O)cc(OCCCC(=O)Nc2ccc3c(c2)OCCO3)c2ccccc21,-69.2,x,86.5,i,84.9,-0.7
O=C(CSc1n[nH]c(-c2ccccc2O)n1)N1CCCc2ccccc21,-45.5,-0.1,35.6,i,38.7,74.5*
Cc1ccc(-c2c[n+](CC(=O)Nc3nc(-c4ccc(F)cc4)cs3)c3n2CCC3)cc1,x,0.84,47.1,i,38.5,7.1
Cc1nc(S(=O)(=O)N2CCN(C3c4ccccc4-c4ccccc43)CC2)cn1C,x,-0.48,x,x,x,x
Cc1cc(C)c(C)c(S(=O)(=O)NC2CCN(Cc3ccccc3)CC2)c1C,x,-0.32,x,i,x,59.5*
CNC(=S)N/N=C1\C(=O)c2cccc3cccc1c23,13.2,1.09,2.6*,+,1.2*,36.5
COc1ccc(NC(=O)CSc2nc3ccsc3c(=O)n2Cc2ccccn2)c(OC)c1,21.4,-0.31,x,i,x,4.1
Cc1cc(NCc2ccccc2)nc(-c2ccccc2O)n1,x,-1.16,22.6,i,27.4,24.7
Clc1cccc(N/N=C/c2ccc(N3CCOCC3)cc2)c1,25.0,-1.12,88.0,i,80.5,82.9*
Cc1ccc(OCCN2CCN(c3nc(NCc4ccco4)c4ccccc4n3)CC2)cc1,0.0,-1.33,32.6,i,24.4,99.2*
CCc1ccc(C(=O)COC(=O)c2cc([N+](=O)[O-])ccc2NCCO)cc1,-16.7,-2.69,78.1,i,65.6,21.0
CC(C)c1cc(C(N)=O)c(NC(=O)c2cccc(COc3ccc(Cl)cc3)c2)s1,-14.3,-0.2,26.2,i,30.5,96.4*
CCC(c1nnnn1Cc1ccc2c(c1)OCO2)N1CCN(c2ccc(OC)cc2)CC1 (centres undefined),x,-0.05,77.7,i,82.6,70.7*
O=S(=O)(c1ccccc1)c1cnn(-c2ccccc2)c1-c1ccc(Cl)cc1,-8.7,-0.1,78.9,i,77.0,55.0*
O=c1[nH]n2c(=O)c3c([nH]c2c1N=Nc1cccc(C(F)(F)F)c1)CCCC3,-137.2,x,86.5,i,79.4,-1.1
O=C1NCCCC2c3cc(O)c4ccccc4c3OC12N1CCCCC1 (centres undefined),45.0,-0.47,18.7,i,17.0,100.1*
O=C(COC(=O)c1ccncc1)c1ccc(Br)cc1,x,0.09,x,i,x,-10.8
COCCCN(C)C1CCN(C(=O)Nc2ccc(F)cc2)CC1,x,-2.28,97.3,x,98.8,-6.2
COc1cccc(-c2nc(CS(=O)(=O)CC(=O)Nc3c(C)cccc3C)c(C)o2)c1,x,-0.1,96.1,i,100.1,-8.4
COCCOC(=O)C1=C(C)NC(C)=C(C(=O)OC(C)C)C1c1cccc([N+](=O)[O-])c1 (centres undefined),9.5,x,73.0,i,82.4,66.2*
O=C(C[n+]1cc(-c2ccccc2)n2c1CCCCC2)c1ccc(Br)cc1,x,-1.82,x,i,x,98.7*
CCOC(=O)Cc1csc(NS(=O)(=O)c2ccc(Cl)cc2)n1,21.1,0.02,93.1,i,100.6,50.4*
COc1cc(Nc2nc(-c3ccccc3)c3cc(C)ccc3n2)cc(OC)c1OC,x,-1.46,72.4,i,44.5,60.6*
COC(=O)CSc1nnc2n(-c3ccc(OC)cc3)c(=O)c3c4c(sc3n12)CCCCC4,-19.2,0.75,105.2,i,97.2,0.1
O=C(CCCSc1ccccc1)Nc1nc(-c2ccco2)c(-c2ccco2)s1,76.0*,-0.16,80.0,i,75.1,74.9*
SMILES,Insulin prom inh,Insulin prom up,bCat KO growth,Autophagy mod,HCT116 PTEN-null,Lmaj promast
COc1ccc(Cn2cc3c(-c4ccc(F)cc4)nnc-3c3cc(OC)c(OC)cc32)cc1,x,-0.07,1.8*,i,2.1*,16.9
COc1ccc2[nH]c(O)c(NC(C)=O)c2c1,23.7,-0.02,90.5,i,96.9,-0.7
O=c1[nH]nc(SCc2ccccc2Cl)n1-c1ccc2c(c1)OCCO2,x,0.07,x,x,x,x
Nc1nc2ncc(C(=O)c3cc(F)ccc3O)cc2s1,x,0.06,x,x,x,x
CN(C)CCCNC(=S)N1CCn2c(nc3ccccc32)C1,20.0,-0.3,85.0,i,98.3,51.4*
c1ccc(-c2nc3c(ccc4ccccc43)[nH]2)nc1,38.5,x,30.7,i,39.7,100.4*
Cc1ccc2nc(-c3ccccc3)c(CN3CCOCC3)n2c1,x,-0.12,x,i,x,48.5
